Reference: ChEMBL document CHEMBL2218924, “A broad activity screen in support of a chemogenomic map for kinase signalling research and drug discovery” (Biochem J, 2013)

Experiments:
[1] = molecular target: T1, Dual specificity mitogen-activated protein kinase kinase 6 (Homo sapiens) (UniProt P52564); details: at 1 µM
T1 sequence (whole entry): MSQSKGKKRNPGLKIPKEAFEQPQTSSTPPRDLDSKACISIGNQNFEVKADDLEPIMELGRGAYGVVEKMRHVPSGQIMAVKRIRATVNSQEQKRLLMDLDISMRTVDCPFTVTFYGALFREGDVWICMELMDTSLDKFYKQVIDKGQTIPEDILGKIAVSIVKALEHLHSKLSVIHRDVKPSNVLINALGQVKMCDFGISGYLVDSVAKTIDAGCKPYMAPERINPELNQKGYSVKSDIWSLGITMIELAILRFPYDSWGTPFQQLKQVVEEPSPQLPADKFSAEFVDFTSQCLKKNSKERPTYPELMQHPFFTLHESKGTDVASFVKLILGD

[2] = molecular target: T1, Dual specificity mitogen-activated protein kinase kinase 6 (Homo sapiens); details: at 10 µM
[3] = molecular target: T2, Dual specificity mitogen-activated protein kinase kinase 7 (Homo sapiens) (UniProt O14733); details: at 1 µM
T2 sequence (whole entry): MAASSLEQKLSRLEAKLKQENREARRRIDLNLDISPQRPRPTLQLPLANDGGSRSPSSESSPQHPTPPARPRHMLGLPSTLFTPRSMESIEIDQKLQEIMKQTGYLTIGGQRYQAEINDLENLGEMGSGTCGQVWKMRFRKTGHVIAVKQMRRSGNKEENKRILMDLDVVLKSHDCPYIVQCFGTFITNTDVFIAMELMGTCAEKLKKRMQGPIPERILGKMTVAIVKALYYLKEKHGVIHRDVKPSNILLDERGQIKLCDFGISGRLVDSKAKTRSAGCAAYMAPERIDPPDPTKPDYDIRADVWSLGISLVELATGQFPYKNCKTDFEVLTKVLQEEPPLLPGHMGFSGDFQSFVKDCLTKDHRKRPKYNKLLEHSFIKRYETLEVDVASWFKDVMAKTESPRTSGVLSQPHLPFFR

[4] = molecular target: T2, Dual specificity mitogen-activated protein kinase kinase 7 (Homo sapiens); details: at 10 µM
[5] = molecular target: Myosin light chain kinase, smooth muscle (Homo sapiens) (UniProt Q15746); details: at 1 µM
Myosin light chain kinase, smooth muscle (Homo sapiens), sequence (Q15746 whole entry): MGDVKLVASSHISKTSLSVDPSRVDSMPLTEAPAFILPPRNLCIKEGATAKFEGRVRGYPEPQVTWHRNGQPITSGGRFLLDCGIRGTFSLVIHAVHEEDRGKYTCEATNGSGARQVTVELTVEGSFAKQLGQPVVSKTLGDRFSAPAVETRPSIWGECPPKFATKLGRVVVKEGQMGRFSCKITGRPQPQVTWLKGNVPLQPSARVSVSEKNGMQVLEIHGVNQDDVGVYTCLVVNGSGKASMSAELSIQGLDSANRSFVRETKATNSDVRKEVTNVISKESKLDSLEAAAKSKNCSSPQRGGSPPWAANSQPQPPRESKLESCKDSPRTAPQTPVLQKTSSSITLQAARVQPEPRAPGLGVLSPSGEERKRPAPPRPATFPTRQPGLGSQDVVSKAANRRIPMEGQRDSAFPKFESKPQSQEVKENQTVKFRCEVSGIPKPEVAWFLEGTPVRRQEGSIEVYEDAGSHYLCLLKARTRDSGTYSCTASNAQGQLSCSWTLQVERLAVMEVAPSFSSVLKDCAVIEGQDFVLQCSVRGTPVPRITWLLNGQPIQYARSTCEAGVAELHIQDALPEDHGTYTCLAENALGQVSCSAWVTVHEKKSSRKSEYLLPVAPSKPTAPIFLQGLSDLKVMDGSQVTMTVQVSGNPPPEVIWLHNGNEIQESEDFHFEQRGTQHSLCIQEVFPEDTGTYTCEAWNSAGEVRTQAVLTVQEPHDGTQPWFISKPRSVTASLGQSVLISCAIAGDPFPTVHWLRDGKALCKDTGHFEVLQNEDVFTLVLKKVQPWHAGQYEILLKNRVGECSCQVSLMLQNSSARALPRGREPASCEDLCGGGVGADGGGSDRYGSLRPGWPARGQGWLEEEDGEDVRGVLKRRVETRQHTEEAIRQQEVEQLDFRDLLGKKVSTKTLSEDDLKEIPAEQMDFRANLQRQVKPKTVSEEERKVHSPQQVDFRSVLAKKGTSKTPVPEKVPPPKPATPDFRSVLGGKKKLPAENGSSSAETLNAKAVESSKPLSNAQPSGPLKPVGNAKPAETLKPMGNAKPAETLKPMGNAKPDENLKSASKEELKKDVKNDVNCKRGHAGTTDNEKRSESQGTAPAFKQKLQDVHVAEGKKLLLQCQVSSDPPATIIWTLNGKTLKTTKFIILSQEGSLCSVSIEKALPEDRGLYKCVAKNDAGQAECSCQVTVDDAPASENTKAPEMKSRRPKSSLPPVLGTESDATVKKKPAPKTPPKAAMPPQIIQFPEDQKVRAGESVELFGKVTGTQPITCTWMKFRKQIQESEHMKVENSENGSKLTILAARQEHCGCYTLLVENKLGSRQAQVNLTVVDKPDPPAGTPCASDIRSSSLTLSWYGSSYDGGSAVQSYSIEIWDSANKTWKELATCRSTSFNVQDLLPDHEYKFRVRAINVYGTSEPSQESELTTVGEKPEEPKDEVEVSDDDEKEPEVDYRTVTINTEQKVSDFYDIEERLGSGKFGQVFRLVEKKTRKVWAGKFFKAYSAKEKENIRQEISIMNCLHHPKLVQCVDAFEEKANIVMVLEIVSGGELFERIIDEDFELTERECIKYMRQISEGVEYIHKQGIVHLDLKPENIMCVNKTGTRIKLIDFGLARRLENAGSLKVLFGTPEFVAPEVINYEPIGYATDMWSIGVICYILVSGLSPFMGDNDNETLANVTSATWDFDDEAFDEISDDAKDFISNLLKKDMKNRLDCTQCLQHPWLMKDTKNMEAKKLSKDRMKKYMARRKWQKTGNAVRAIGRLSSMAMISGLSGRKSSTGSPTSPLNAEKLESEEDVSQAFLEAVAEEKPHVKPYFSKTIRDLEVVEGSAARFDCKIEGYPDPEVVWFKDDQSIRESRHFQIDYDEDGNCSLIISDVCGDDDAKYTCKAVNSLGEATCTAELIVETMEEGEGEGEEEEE

[6] = molecular target: Myosin light chain kinase, smooth muscle (Homo sapiens) (UniProt Q15746); details: at 10 µM
[7] = molecular target: Mitogen-activated protein kinase kinase kinase 9 (Homo sapiens) (UniProt P80192); details: at 1 µM
Mitogen-activated protein kinase kinase kinase 9 (Homo sapiens), sequence (P80192 whole entry, looked up): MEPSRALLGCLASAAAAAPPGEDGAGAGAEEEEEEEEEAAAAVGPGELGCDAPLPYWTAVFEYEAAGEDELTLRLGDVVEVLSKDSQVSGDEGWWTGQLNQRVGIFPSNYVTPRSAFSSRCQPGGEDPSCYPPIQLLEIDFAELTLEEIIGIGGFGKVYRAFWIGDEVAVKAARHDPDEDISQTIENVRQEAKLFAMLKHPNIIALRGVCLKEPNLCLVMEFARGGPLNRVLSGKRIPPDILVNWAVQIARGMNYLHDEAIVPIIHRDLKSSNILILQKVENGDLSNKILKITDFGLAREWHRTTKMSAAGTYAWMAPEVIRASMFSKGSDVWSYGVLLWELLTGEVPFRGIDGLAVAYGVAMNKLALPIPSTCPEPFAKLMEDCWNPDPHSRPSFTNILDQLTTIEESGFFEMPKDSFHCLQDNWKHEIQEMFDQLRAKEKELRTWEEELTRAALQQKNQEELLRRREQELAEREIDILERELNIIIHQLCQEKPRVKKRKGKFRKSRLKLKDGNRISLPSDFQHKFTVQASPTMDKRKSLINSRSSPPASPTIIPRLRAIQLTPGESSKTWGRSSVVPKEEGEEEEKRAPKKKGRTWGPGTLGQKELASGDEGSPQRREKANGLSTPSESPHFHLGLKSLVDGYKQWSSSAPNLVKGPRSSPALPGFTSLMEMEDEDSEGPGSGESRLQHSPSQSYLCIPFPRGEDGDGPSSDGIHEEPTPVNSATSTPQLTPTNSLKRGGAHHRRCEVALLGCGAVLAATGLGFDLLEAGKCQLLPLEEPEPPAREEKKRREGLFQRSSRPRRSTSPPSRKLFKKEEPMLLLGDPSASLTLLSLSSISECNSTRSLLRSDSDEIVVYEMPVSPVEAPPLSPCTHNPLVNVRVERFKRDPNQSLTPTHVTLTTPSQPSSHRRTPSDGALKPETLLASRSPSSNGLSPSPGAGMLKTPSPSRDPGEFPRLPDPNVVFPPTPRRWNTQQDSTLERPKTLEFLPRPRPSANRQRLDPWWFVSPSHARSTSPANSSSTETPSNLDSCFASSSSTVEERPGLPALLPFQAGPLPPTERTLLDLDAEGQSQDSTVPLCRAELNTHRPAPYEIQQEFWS

[8] = molecular target: Mitogen-activated protein kinase kinase kinase 9 (Homo sapiens) (UniProt P80192); details: at 10 µM
[9] = molecular target: Serine/threonine-protein kinase MRCK alpha (Homo sapiens) (UniProt Q5VT25); details: at 10 µM
[10] = molecular target: Serine/threonine-protein kinase MRCK beta (Homo sapiens) (UniProt Q9Y5S2); details: at 1 µM
[11] = molecular target: Serine/threonine-protein kinase MRCK beta (Homo sapiens) (UniProt Q9Y5S2); details: at 10 µM
[12] = molecular target: Ribosomal protein S6 kinase alpha-5 (Homo sapiens) (UniProt O75582); details: at 1 µM
Ribosomal protein S6 kinase alpha-5 (Homo sapiens), sequence (O75582 whole entry, looked up): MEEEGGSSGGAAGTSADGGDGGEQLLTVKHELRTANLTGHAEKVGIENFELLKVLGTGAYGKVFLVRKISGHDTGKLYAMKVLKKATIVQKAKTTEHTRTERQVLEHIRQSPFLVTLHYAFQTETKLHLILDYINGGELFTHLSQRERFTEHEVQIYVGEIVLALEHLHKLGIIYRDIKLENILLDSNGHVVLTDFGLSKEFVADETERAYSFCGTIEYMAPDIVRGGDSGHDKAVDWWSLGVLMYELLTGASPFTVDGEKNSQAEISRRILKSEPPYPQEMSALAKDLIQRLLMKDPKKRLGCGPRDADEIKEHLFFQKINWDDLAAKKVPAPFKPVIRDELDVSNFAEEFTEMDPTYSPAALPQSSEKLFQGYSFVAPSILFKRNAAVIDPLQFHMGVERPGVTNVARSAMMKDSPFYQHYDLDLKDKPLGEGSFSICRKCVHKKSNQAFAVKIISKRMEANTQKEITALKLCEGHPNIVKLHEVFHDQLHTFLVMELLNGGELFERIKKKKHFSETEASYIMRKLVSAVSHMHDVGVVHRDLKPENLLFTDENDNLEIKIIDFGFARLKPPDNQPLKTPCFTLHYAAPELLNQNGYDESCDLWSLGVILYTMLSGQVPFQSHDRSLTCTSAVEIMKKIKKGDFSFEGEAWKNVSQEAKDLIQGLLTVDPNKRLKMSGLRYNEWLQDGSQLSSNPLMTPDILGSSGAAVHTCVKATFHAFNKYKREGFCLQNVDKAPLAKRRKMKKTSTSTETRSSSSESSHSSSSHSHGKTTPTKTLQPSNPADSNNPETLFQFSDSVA

[13] = molecular target: Ribosomal protein S6 kinase alpha-5 (Homo sapiens) (UniProt O75582); details: at 10 µM
[14] = molecular target: Ribosomal protein S6 kinase alpha-4 (Homo sapiens) (UniProt O75676); details: at 1 µM
[15] = molecular target: Ribosomal protein S6 kinase alpha-4 (Homo sapiens) (UniProt O75676); details: at 10 µM
[16] = molecular target: SRSF protein kinase 3 (Homo sapiens) (UniProt Q9UPE1); details: at 10 µM
SRSF protein kinase 3 (Homo sapiens), sequence (Q9UPE1 whole entry): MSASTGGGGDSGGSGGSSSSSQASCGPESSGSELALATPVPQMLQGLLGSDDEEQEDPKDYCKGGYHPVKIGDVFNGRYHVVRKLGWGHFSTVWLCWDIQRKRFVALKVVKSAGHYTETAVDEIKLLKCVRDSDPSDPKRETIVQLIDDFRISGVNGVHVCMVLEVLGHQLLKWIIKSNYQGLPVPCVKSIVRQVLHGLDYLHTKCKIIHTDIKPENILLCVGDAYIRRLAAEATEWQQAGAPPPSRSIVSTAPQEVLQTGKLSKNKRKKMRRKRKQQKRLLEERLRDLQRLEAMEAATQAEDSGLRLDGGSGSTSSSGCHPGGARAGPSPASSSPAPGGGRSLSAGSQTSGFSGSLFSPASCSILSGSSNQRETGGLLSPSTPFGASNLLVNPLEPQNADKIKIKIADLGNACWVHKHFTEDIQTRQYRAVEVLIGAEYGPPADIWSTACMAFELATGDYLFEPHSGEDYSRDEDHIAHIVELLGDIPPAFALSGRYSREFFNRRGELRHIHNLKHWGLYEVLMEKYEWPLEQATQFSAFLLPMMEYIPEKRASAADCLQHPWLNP

[17] = molecular target: T3, Serine/threonine-protein kinase 4 (Homo sapiens) (UniProt Q13043); details: at 10 µM
T3 sequence (whole entry): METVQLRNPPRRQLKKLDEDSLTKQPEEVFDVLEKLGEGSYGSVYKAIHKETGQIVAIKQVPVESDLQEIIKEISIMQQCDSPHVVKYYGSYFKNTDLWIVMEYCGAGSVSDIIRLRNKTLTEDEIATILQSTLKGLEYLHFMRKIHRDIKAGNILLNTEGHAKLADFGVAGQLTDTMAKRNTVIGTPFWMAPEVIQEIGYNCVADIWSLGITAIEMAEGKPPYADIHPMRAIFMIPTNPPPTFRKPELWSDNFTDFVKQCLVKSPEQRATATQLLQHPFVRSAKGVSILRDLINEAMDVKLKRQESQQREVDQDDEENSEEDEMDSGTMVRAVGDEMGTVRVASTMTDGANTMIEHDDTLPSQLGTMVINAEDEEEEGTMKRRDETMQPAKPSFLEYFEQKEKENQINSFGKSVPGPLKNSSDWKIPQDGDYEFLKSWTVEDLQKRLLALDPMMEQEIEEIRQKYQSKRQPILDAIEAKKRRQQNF

[18] = molecular target: SRSF protein kinase 3 (Homo sapiens) (UniProt Q9UPE1); details: at 1 µM
[19] = molecular target: Serine/threonine-protein kinase MRCK alpha (Homo sapiens) (UniProt Q5VT25); details: at 1 µM
[20] = molecular target: T3, Serine/threonine-protein kinase 4 (Homo sapiens); details: at 1 µM

SMILES	residual activity [1] [%]	residual activity [2] [%]	residual activity [3] [%]	residual activity [4] [%]	residual activity [5] [%]	residual activity [6] [%]	residual activity [7] [%]	residual activity [8] [%]	residual activity [9] [%]	residual activity [10] [%]	residual activity [11] [%]	residual activity [12] [%]	residual activity [13] [%]	residual activity [14] [%]	residual activity [15] [%]	residual activity [16] [%]	residual activity [17] [%]	residual activity [18] [%]	residual activity [19] [%]	residual activity [20] [%]
Cc1cc2ncc(-c3ccccc3)nc2cc1C	86	106	76	93	77	96	92	102	81	92	88	134	103	92	103	87	125			
COc1cc2ncc(-c3ccccc3)nc2cc1OC	92	92	90	90	78	86	94	60	93	98	79			83	88	92		134		
Cc1ccc(S(=O)(=O)/C=C/C#N)cc1	124	94	93	77	95	85	97	97	95	89	92	111	125	105	99	102	109	100	86	79
Cc1cc(Nc2nc(-c3ccccc3)nc3ccccc23)n[nH]1	101	71	72	58	55	9	4	1	110	96	99	72	39	59	14	16	6	46	122	48
N#Cc1cnc2cnc(NCc3cccnc3)cc2c1Nc1ccc(F)c(Cl)c1	10	7	83	74	69	46	99	99	9					5	2	99	91	119	14	93
O=[N+]([O-])c1ccc(-c2nc(-c3ccc(F)cc3)c(-c3ccncc3)[nH]2)cc1	50	4	101	98	100	86		83	98	91	89	108	119	87	85	104	114	105	126	74
Cc1ccc(NC2=CC(=O)c3sc(C)nc3C2=O)cc1		104	74	101	101	82	98	90	91	87	86	106	113	96	90	103	111	101	95	72
N#CC(C#N)=C(N)/C(C#N)=C/c1ccc(O)cc1	91	99	94		68	85	99	97	76	96	84	122	92	91	85	82		119	90	
COc1ccc(OC)c2c(=S)c3ccccc3[nH]c12	112	96	81	90	132	71		89	93	88	95	93	122	100	89	79	99	103	119	74
Nc1ccc2ncnc(NCCc3ccc(Oc4ccccc4)cc3)c2c1	90	82	73	96	104	64		80	124	103	107	109	111	92	72	86	102	111	131	89
Cc1cccc(-c2[nH]c(C(C)(C)C)nc2-c2ccc3c(c2)OCO3)n1	70	39	107	83	84	90	99			83	86	135		97	104		105			102
COc1cccc(-c2cc(=O)c3ccccc3o2)c1N	138	77	106	84	107	77	111	96	96	102	95	104	117	94	98	110	114	109	118	86
Nc1n[nH]c2nnc(-c3c(-c4ccccc4)nn4ccccc34)cc12	104	65	88	70	113	74	86	31	98	90	79	102	113	93	78	56	87	93	111	71
CN(C)CCCn1cc(C2=C(c3c[nH]c4ccccc34)C(=O)NC2=O)c2ccccc21			79		20	7	58	13	76		40	24	4	18	3	55	9	113	115	40
